Test results taken from PubChem BioAssay (Tox21).
Values joined by “and” are separate entries in the source; they are usually repeats but may differ in a detail not shown here. Identical values can stand only once. Results filed as inconclusive are left out. A call without a number means that no potency is given here. Some structures have more than one record in an assay (separate samples or runs), and their calls can disagree. Active and inactive are the calls of the source. Unless noted, calls follow the shape of the full dose curve.

What was measured:
[1] = Nuclear factor erythroid 2-related factor 2/antioxidant responsive element (Nrf2/ARE) small molecule agonists: qHTS cell viability counter screen in human keratinocytes (AID 1919968; active = well fitted curve in the direction sought with a large enough effect in the repeat runs; an effect the other way counts as inactive or inconclusive; also: nearly all actives have a fitted effect of over 55% in size; also: potency is read from the fitted curve at half-maximal effect)
Outline: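 HaCaT ARE reporter line, 1,500 cells/well; 5 h settle, 37 C/5% CO2; cpd in DMSO pinned; 23 h exposure; CellTiter-Fluor, 1 h; fluorescence.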

[2] = Nuclear factor erythroid 2-related factor 2/antioxidant responsive element (Nrf2/ARE) small molecule agonists: luciferase reporter gene qHTS assay in human keratinocytes (AID 1919969); also: nearly all actives have a fitted effect of over 35% in size
[3] = target: Gonadotropin-releasing hormone receptor (Homo sapiens) (UniProt P30968); test: Human gonadotropin-releasing hormone receptor (GnRHR) small molecule agonists, calcium flux assay in GnRHR-HEK293 cells (AID 1920063); also: nearly all actives have a fitted effect of over 35% in size
Outline: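 GnRHR-HEK293, 1500 cells/well, 18 h 37 C/5% CO2; Ca dye 1 h 37 C; cpd pinned (DMSO), agonist mode; kinetic FL 480/540, 3 min, 1 s reads; 15 conc, n=3.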

[4] = target: KiSS-1 receptor (Homo sapiens) (UniProt Q969F8); test: Human kisspeptin (KISS1R) small molecule agonists, calcium flux assay in KISS1R-HEK293 cells (AID 1920064; active = well fitted curve in the direction sought with a large enough effect in the repeat runs; an effect the other way counts as inactive or inconclusive)
Outline: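 Stable human KISS1R HEK293 line; 18 h plating, 37 C/5% CO2; calcium dye 1 h 37 C; compound pin transfer; kinetic fluorescence Ex/Em 480/540, 3 min.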

[5] = p53 small molecule agonists, cell-based qHTS assay with rat liver microsomes (AID 1963578)
Outline: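 Fluorescence from a beta-lactamase reporter under a p53 response element was measured after cells had been incubated 16 h at 37 C with test compound and rat liver microsomes plus NADPH (0.5 mg/mL final each).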

[6] = p53 small molecule agonists, cell-based qHTS assay with human liver microsomes: qHTS cell viability counter screen (AID 1963579); also: nearly all actives have a fitted effect of over 45% in size
Outline: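 Seed p53RE-bla cells at 4,000 per well; incubate 5 h at 37 C; add compound, human liver microsomes and NADPH; incubate 16 h at 37 C; add CellTiter-Glo; after 30 min at room temperature, read luminescence.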

[7] = p53 small molecule agonists, cell-based qHTS assay with rat liver microsomes: qHTS cell viability counter screen (AID 1963580); also: nearly all actives have a fitted effect of over 45% in size
Outline: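 Intracellular ATP, by CellTiter-Glo luminescence, defines viability. HCT-116 p53RE-bla cells, 4,000 per well, were compound-treated in the presence of rat liver microsomes and NADPH for 16 h at 37 C.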

[8] = p53 small molecule agonists, cell-based qHTS assay: qHTS cell viability counter screen (AID 1963581); also: nearly all actives have a fitted effect of over 45% in size
Outline: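 HCT-116 p53RE-bla cells, 4,000/well, plated 5 h before compound pin transfer; 16 h at 37 C; bla substrate 2 h RT; then CellTiter-Glo, 30 min RT, luminescence.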

[9] = p53 small molecule agonists, cell-based qHTS assay (AID 1963582; active = well fitted activation curve with a large enough effect in the signal ratio in the repeat runs, not every such curve was filed as active; the % refers to the signal ratio)
Outline: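 Reporter line: p53RE-bla. Pre-incubation 5 h, 37 C, 5% CO2; compound (DMSO, pin tool) 16 h, 37 C; B/G FRET substrate 2 h RT; fluorescence intensity read.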

[10] = target: 5-hydroxytryptamine receptor 2A (Homo sapiens) (UniProt P28223); test: 5-hydroxytryptamine receptor 2A (HTR2A) small molecule antagonists, cell-based qHTS assay (AID 1963586); also: nearly all actives have a fitted effect of over 45% in size
Outline: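 Antagonist-mode intracellular calcium assay: DOI (4 nM) added after 5 min compound pre-incubation at room temperature to dye-loaded HTR2A-CHO cells. Fluorescence followed for 3 min, sampled every second.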

[11] = target: 5-hydroxytryptamine receptor 2A (Homo sapiens) (UniProt P28223); test: 5-hydroxytryptamine receptor 2A (HTR2A) small molecule agonists, cell-based qHTS assay (AID 1963587); also: nearly all actives have a fitted effect of over 30% in size
Outline: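 Kinetic calcium-flux fluorescence (2 min, 1 sec intervals) after compound addition in agonist mode. HTR2A-CHO cells were cultured 18 h, then dye-loaded 1 h at 37 C.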

[12] = target: Muscarinic acetylcholine receptor M1 (Homo sapiens) (UniProt P11229); test: Cholinergic receptor muscarinic 1 (CHRM1) small molecule antagonists, cell-based qHTS assay (AID 1963588); also: nearly all actives have a fitted effect of over 40% in size; also: potency is read from the fitted curve at half-maximal effect
Outline: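 CHRM1-CHO calcium-flux assay, antagonist mode. Cells were seeded 18 h, dye-loaded 1 h at 37 C and given compound for 5 min at RT, then acetylcholine was added at 50nM. FDSS fluorescence was read 3 min; 15 concentrations, three runs.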

[13] = target: Muscarinic acetylcholine receptor M1 (Homo sapiens) (UniProt P11229); test: Cholinergic receptor muscarinic 1 (CHRM1) small molecule agonists, cell-based qHTS assay (AID 1963589); also: nearly all actives have a fitted effect of over 35% in size
Outline: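 Human M1 in stable CHO line; 18 h plating, 1 h dye load 37 C; cpd added (agonist mode); Ca2+ fluorescence kinetic read, 1 s intervals; 15 conc, 3 runs.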

[14] = cAMP Responsive Elements (CRE) small molecule agonists, cell-based qHTS assay (AID 1963590)
Outline: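 HEK 293T CRE-bla, 2,000 cells/well, 18 h preincubation 37 C/5% CO2; cpds (DMSO) pinned, 3 h; LiveBLAzer B/G FRET substrate, 2 h RT.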

[15] = cAMP Responsive Elements (CRE) small molecule antagonists, cell-based qHTS assay (AID 1963591; active = well fitted inhibition curve with a large enough effect in the signal ratio in the repeat runs, not every such curve was filed as active; the % refers to the signal ratio)
Outline: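 Beta-lactamase reporter read by FRET substrate (LiveBLAzer B/G) after 2 h at room temperature. CRE-bla HEK293T cells had received compound plus 0.25 uM (final) NKH477 for 3 h at 37 °C.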

[16] = target: Beta-2 adrenergic receptor (Homo sapiens) (UniProt P07550); test: Adrenergic beta2 receptor (ADRB2) small molecule antagonists, cell-based qHTS assay (AID 1963592); also: series mostly up to about 92 µM; nearly all actives have a fitted effect of over 50% in size
Outline: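 Cells (CHO, stable ADRB2 overexpression) incubated 18-20hr at 37C; compounds added from DMSO; agonist mix (1nM isoproterenol, 100uM IBMX, 25uM Ro-20-1724) added; 0.5hr RT; d2-cAMP and anti-cAMP-cryptate added; 1hr RT; 665/615 nm read.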

[17] = target: D(2) dopamine receptor (Homo sapiens) (UniProt P14416); test: Dopamine D2 receptor (DRD2) small molecule agonists, cell-based qHTS assay (AID 1963594); also: nearly all actives have a fitted effect of over 35% in size
Outline: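 cAMP accumulation in DRD2-HEK293 cells measured by HTRF after 1 h detection; compounds added 10 min before NKH477 (200nM […]) forskolin-analogue stimulation, 30 min at room temperature, with Ro20-1724 present at 0.1 mM final.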

[18] = target: D(2) dopamine receptor (Homo sapiens) (UniProt P14416); test: Dopamine D2 receptor (DRD2) small molecule antagonists, cell-based qHTS assay (AID 1963595; active = well fitted inhibition curve with a large enough effect in the signal ratio in the repeat runs, with a control signal flat; the % refers to the signal ratio)
Outline: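 HEK293 cells stably expressing DRD2 were preincubated with 0.1 mM Ro20-1724, then with compound for 10 min at room temperature. Cells were stimulated with 200 nM NKH477 plus 12 nM quinpirole for 30 min, and cAMP was read by HTRF.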

[19] = target: Beta-2 adrenergic receptor (Homo sapiens) (UniProt P07550); test: Adrenergic beta2 receptor (ADRB2) small molecule agonists, cell-based qHTS assay (AID 1963593);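 also: CHO cells stably overexpressing human ADRB2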
Outline: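 CHO cells stably over-expressing ADRB2 were plated overnight at 37C, then dosed with compounds plus a stimulation mix containing 100uM IBMX and 25uM Ro-20-1724 for 0.5hr at room temperature. cAMP was measured by HTRF competition, 1hr.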

[20] = G protein-coupled receptor (GPCR) small molecule agonists, calcium flux assay: HEK293 wild type cell line counter screen (AID 1920065)
Outline: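 Kinetic fluorescence at Ex/Em 480/540, recorded every second over 3 min, served as the read-out after compound addition. Each compound was tested at 15 concentrations in triplicate on cells pre-loaded with calcium dye for 1 h.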

Chain of Beta-2 adrenergic receptor (Homo sapiens) (P07550 whole entry, looked up): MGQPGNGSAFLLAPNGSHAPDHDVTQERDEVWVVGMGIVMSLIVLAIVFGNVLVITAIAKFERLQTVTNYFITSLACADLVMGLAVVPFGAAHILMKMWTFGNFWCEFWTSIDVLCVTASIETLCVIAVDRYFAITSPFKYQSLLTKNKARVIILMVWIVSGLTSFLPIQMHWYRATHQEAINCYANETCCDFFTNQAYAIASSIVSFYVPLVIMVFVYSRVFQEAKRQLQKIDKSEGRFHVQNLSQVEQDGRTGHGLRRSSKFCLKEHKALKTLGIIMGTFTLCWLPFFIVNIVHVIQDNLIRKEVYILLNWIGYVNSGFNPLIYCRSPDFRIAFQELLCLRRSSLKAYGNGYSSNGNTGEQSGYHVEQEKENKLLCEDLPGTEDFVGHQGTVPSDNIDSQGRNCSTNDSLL
Chain of 5-hydroxytryptamine receptor 2A (Homo sapiens) (P28223 whole entry, looked up): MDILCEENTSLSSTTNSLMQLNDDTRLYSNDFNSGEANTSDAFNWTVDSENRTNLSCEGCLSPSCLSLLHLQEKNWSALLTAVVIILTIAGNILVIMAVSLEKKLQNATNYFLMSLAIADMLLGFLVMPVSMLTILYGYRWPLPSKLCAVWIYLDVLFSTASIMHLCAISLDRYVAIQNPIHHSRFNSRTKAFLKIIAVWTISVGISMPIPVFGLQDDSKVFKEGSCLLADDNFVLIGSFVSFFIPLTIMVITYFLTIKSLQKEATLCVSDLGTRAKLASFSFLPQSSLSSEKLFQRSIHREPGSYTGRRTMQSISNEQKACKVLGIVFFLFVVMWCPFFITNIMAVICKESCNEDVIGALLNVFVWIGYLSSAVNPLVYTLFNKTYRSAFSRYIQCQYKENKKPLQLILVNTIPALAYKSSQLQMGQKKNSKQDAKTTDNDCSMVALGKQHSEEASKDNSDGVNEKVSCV
Chain of Muscarinic acetylcholine receptor M1 (Homo sapiens) (P11229 whole entry, looked up): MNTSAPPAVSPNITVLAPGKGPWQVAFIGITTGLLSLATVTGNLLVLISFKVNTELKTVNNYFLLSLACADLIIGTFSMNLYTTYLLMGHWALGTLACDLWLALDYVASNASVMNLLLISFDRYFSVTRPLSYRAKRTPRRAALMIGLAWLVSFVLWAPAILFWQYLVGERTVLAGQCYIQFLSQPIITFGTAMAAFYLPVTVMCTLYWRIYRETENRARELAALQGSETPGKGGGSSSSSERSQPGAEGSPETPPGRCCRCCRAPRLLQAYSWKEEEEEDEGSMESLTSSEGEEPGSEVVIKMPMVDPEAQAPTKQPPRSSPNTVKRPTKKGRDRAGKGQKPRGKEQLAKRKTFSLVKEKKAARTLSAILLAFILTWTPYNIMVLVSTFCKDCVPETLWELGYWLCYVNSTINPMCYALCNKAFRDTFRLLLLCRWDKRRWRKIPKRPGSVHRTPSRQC
Chain of Gonadotropin-releasing hormone receptor (Homo sapiens) (P30968 whole entry, looked up): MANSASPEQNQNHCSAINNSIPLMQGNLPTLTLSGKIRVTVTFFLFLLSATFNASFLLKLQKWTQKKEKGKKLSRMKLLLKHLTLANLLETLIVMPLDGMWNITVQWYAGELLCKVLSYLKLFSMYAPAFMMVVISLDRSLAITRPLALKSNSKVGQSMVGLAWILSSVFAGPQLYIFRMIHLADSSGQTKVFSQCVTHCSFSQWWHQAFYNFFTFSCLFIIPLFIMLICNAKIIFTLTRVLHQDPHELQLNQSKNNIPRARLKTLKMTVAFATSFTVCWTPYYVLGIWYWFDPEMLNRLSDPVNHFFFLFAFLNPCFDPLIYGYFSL
Chain of D(2) dopamine receptor (Homo sapiens) (P14416 whole entry, looked up): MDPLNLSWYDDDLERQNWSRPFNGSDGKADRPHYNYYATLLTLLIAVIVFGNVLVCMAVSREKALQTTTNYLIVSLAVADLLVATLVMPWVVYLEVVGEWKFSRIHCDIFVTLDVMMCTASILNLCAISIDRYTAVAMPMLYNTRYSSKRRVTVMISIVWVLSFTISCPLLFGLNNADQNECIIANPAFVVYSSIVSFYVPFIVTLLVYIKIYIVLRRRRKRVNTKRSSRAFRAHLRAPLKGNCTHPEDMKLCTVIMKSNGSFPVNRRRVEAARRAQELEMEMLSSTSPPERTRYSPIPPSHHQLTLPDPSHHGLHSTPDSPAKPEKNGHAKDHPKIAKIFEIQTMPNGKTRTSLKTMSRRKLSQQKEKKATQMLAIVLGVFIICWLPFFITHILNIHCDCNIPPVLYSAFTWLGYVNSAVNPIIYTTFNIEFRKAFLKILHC
Chain of KiSS-1 receptor (Homo sapiens) (Q969F8 whole entry, looked up): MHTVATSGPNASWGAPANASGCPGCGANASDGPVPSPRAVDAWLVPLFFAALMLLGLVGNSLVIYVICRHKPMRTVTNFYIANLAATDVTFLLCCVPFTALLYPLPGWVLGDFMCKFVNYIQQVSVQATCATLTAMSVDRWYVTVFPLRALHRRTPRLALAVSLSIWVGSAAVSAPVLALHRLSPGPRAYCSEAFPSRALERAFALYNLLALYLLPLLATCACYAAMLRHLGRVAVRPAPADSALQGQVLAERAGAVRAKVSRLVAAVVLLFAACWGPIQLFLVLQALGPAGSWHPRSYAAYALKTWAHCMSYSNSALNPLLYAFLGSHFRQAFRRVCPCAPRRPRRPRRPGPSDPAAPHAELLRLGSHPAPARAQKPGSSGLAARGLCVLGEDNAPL

| SMILES | Potency [1] | Potency [2] | Potency [3] | Potency [4] | Potency [5] | Potency [6] | Potency [7] | Potency [8] | Potency [9] | Potency [10] | Potency [11] | Potency [12] | Potency [13] | Potency [14] | Potency [15] | Potency [16] | Potency [17] | Potency [18] | Potency [19] | Potency [20] |
| --- | --- | --- | --- | --- | --- | --- | --- | --- | --- | --- | --- | --- | --- | --- | --- | --- | --- | --- | --- | --- |
| C[C@]12CC[C@@H]3c4ccc(O)cc4C[C@@H](CCCCCCCCCS(=O)CCCC(F)(F)C(F)(F)F)[C@H]3[C@@H]1CC[C@@H]2O (some centres undefined) | inactive and 4.73 µM (active) | inactive | inactive | inactive | inactive | inactive | inactive | inactive | inactive | inactive | inactive | inactive | inactive | inactive | inactive | inactive | inactive | inactive |  |  |
| CC1(C)NC(=O)NC1=O | inactive | inactive | inactive | inactive | inactive | inactive | inactive | inactive | inactive | inactive | inactive | inactive | inactive | inactive | inactive | inactive | inactive | inactive | inactive |  |
| CCCC(CCC)C(=O)O | inactive | inactive | inactive | inactive |  |  |  |  |  |  |  |  |  | inactive | inactive | inactive | inactive | inactive | inactive | inactive |
| Nc1ccc(O)c(C(=O)O)c1 | inactive | inactive | inactive | inactive | inactive | inactive | inactive | inactive | inactive | inactive | inactive | inactive | inactive | inactive | inactive | inactive | inactive | inactive |  |  |
| C/C=C/c1ccc(OC)cc1 | inactive | inactive | inactive | inactive |  |  | inactive | inactive |  | inactive | inactive |  | inactive | inactive | inactive | inactive | inactive | inactive | inactive | inactive |
| Nc1nc(=S)c2[nH]cnc2[nH]1 | 66.8 µM (active) and inactive | inactive | inactive | inactive |  | inactive |  |  |  |  |  |  |  | inactive |  | inactive | inactive | inactive | inactive | inactive |
| CCO[Si](CCCN)(OCC)OCC | inactive | inactive | inactive | inactive | inactive | inactive | inactive | inactive | inactive | inactive | inactive |  | inactive | inactive | inactive | inactive | inactive | inactive | inactive |  |
| CC(C)(Oc1ccc(Cl)cc1)C(=O)O | inactive | inactive | inactive | inactive | inactive | inactive | inactive | inactive | inactive |  |  |  |  | inactive | inactive | inactive | inactive | inactive |  |  |
| NS(=O)(=O)c1cc(C(=O)O)c(NCc2ccco2)cc1Cl | inactive | inactive | inactive | inactive |  |  |  |  |  |  |  |  |  | inactive | inactive | inactive | inactive | inactive | inactive | inactive |
| COCC(=O)O | inactive | inactive | inactive | inactive | inactive | inactive | inactive | inactive | inactive | inactive | inactive | 8.63 µM (active) and inactive | inactive | inactive | inactive | inactive | inactive | inactive | inactive |  |
| Cc1cccc([N+](=O)[O-])c1C | inactive | inactive | inactive | inactive | inactive | inactive | inactive | inactive | inactive | inactive | inactive | inactive | inactive | inactive |  | inactive | inactive | inactive |  |  |
| OCCOCCOCCO | inactive | inactive | inactive | inactive | inactive | inactive | inactive | inactive | inactive | inactive | inactive | inactive | inactive | inactive | inactive | inactive |  | inactive | inactive |  |
| Nc1ccc(C(=O)O)cc1 | inactive | inactive | inactive | inactive | inactive | inactive | inactive | inactive | inactive | inactive | inactive | inactive | inactive | inactive | inactive | inactive | inactive | inactive | inactive |  |
